Test results reported in ChEMBL document CHEMBL3988442, “University of Dundee, Small-Polar-MMV Screening Library” (2021).
The whole screen tested about 48,000 compounds, of which about 13,000 (27%) showed an effect of 50% or more. The list shows a part of the results.

Test system: Wolbachia pipientis
Assay: Anti-Wolbachia Cell-Based Screen
Assay type: functional
Design: scale not given: in the data most compounds retested in dose-response had high values
Settings: 5 µM

Question: For `CS(=O)(=O)N1CCC(C(=O)NC(Cc2ccsc2)c2ccccn2)CC1` (configuration not stated), which “Percent Effect” value is on record?
Answer: The value was -12.55%.

Question: `CNc1nc2c(c(C(=O)N3CCCC3)n1)CN(Cc1ccco1)CC2` was tested. Which “Percent Effect” value did it give?
Answer: The value was 133.6%.

Question: `CC(C)c1n[nH]c(C2CN(C(=O)Cn3ccccc3=O)CCO2)n1` (configuration not stated) was tested. Which “Percent Effect” value did it give?
Answer: Its value is 111.9%.

Question: Which “Percent Effect” value does the source give for `CC[C@H](C)[C@H](N)C(=O)Nc1nc(-c2cnc(N(C)CCO)nc2)cs1` here?
Answer: The value was 103.7%.

Question: Which “Percent Effect” value does the source give for `CSCC(=O)N[C@H]1CN(CC2CCOCC2)C[C@@H]1c1ccccc1` here?
Answer: Its value is 6.905%.

Question: With `Cc1cc(CNC2CCc3nc(C(C)C)nn3C2)on1` (configuration not stated) as the compound, how does the “Percent Effect” value read?
Answer: Its value is 128.3%.

Question: `CN(Cc1ccoc1)C(=O)C1CCN(C(=O)C2CCCC2)CC1` was tested. Which “Percent Effect” value did it give?
Answer: The value was -1.17%.

Question: `Cc1cc(C(=O)N2C[C@@H](C(=O)O)[C@H](c3ccccc3C)C2)c(C)o1` was tested. Which “Percent Effect” value did it give?
Answer: The value was -7.74%.

Question: How did the “Percent Effect” value turn out when `O=C(NCc1ccc(OCC2CC2)nc1)Nc1c(F)cccc1F` was run?
Answer: Its value is -3.933%.

Question: With `O=C(Nc1nncs1)N1CCC(CCO)CC1` as the compound, how does the “Percent Effect” value read?
Answer: The value was -8.889%.

Question: How did the “Percent Effect” value turn out when `Cc1ccc(-c2ccsc2C(=O)NC2CCS(=O)(=O)C2)cc1` (configuration not stated) was run?
Answer: Its value is -8.809%.

Question: With `COc1ccc2[nH]cc(C(=O)N3C[C@@H](O)[C@H](N4CCOCC4)C3)c2c1` as the compound, how does the “Percent Effect” value read?
Answer: The value was 129.4%.

Question: With `CCC(=O)N1CCN(c2ccc(C(=O)OC)cc2)CC1C` (configuration not stated) as the compound, how does the “Percent Effect” value read?
Answer: The value was -6.169%.

Question: For `CNC(=O)C(C)(C)CNC(=O)Nc1cc(C)ccn1`, which “Percent Effect” value is on record?
Answer: The value was -2.642%.

Question: How did the “Percent Effect” value turn out when `CC(C)c1nsc(NC2CC(=O)N(C(C)(C)C)C2)n1` (configuration not stated) was run?
Answer: The value was 1.592%.

Question: For `O=C(Cn1nc2ccccc2n1)N1CCCC(O)(CN2CCCC2)C1` (configuration not stated), which “Percent Effect” value is on record?
Answer: Its value is -26.39%.

Question: How did the “Percent Effect” value turn out when `CC(C)(C)c1cc(CN2CCOCC(O)C2)n[nH]1` (configuration not stated) was run?
Answer: Its value is 40.36%.

Question: How did the “Percent Effect” value turn out when `CCOCC1CN(C(=O)c2cccs2)Cc2cnn(CC3CC3)c21` (configuration not stated) was run?
Answer: Its value is 108.8%.

Question: Which “Percent Effect” value does the source give for `O=S(=O)(c1ccc(Cl)cc1)N1CCC(OCc2ccccn2)C1` (configuration not stated) here?
Answer: Its value is -17.23%.

Question: Which “Percent Effect” value does the source give for `CCN(Cc1nc2c(cnn2C)c(=O)[nH]1)c1cccc(F)c1` here?
Answer: The value was 1.042%.

Question: `COC1CCC(N(C)c2ccnc(N(C)C)n2)CC1` (configuration not stated) was tested. Which “Percent Effect” value did it give?
Answer: The value was 2.902%.

Question: How did the “Percent Effect” value turn out when `COC(=O)CSc1nnc2[nH]c(=O)c3c(n12)CCCC3` was run?
Answer: The value was -5.705%.

Question: How did the “Percent Effect” value turn out when `CCCNC(=O)CCNC(=O)N1CCc2c(F)ccc(F)c2C1` was run?
Answer: The value was -1.074%.

Question: For `CCC(C)N1CCC(Oc2ccc(C(=O)NCCN(C)C)cc2Cl)CC1` (configuration not stated), which “Percent Effect” value is on record?
Answer: Its value is 0.8675%.

Question: With `CCc1ncc(C(=O)N(C)CC2Cc3ccccc3O2)cn1` (configuration not stated) as the compound, how does the “Percent Effect” value read?
Answer: The value was -1.94%.

Question: With `CCN(Cc1ccncc1)c1cc(C2CCN2C(C)=O)nc(C)n1` (configuration not stated) as the compound, how does the “Percent Effect” value read?
Answer: Its value is 128.1%.

Question: How did the “Percent Effect” value turn out when `Cc1cnn(CC2CCCN2C(=O)c2ccc3nnc(C)n3c2)c1` (configuration not stated) was run?
Answer: The value was -11.91%.

Question: With `CCn1nccc1CN(C)C(=O)Cn1nc(C)cc1C` as the compound, how does the “Percent Effect” value read?
Answer: Its value is 69.47%.

Question: For `Cn1ccnc1CN1CCN(c2ccc(C#N)cc2F)CC1`, which “Percent Effect” value is on record?
Answer: Its value is 2.933%.

Question: For `Cc1nnc(NC(=O)NC2CCOc3ccccc32)s1` (configuration not stated), which “Percent Effect” value is on record?
Answer: Its value is 11.11%.

Question: Which “Percent Effect” value does the source give for `Cc1noc(C)c1CNC[C@@]1(COc2cccnc2)C[C@@H](O)[C@@H](O)C1.Cl.Cl` here?
Answer: The value was -8.065%.

Question: For `Brc1cccc(C2(CNCc3cc[nH]c3)CCOCC2)c1`, which “Percent Effect” value is on record?
Answer: Its value is -10.11%.

Question: For `CC(=O)N1CCCC1c1cc(N2CCN(CC(C)(C)C)CC2)cc(C)n1` (configuration not stated), which “Percent Effect” value is on record?
Answer: The value was 123.3%.

Question: For `Cn1cnnc1CNC(=O)Nc1ccc(OC2CCC2)c(F)c1`, which “Percent Effect” value is on record?
Answer: Its value is 19.99%.

Question: With `COc1ccccc1CC(=O)NS(=O)(=O)c1cncc(Br)c1` as the compound, how does the “Percent Effect” value read?
Answer: Its value is 1.416%.

Question: With `Cc1cnn(CC2CCCN2C(=O)c2ccccc2-n2cccn2)c1` (configuration not stated) as the compound, how does the “Percent Effect” value read?
Answer: The value was 86.06%.

Question: Which “Percent Effect” value does the source give for `COCCN1C[C@H]2CN(C(=O)NCc3ccccc3)CCN2C1=O` here?
Answer: Its value is 8.785%.

Question: For `O=C(NCCCc1ccc(F)cc1)c1ccc(N2CCOCC2)cc1`, which “Percent Effect” value is on record?
Answer: The value was -12.9%.

Question: With `CN(C)C(=O)CN1C[C@@H]2CC[C@H](C1)N(C/C=C/c1ccc(F)cc1)C2` as the compound, how does the “Percent Effect” value read?
Answer: Its value is 0.7109%.

Question: Which “Percent Effect” value does the source give for `Cn1ccc(CN2CCC(OCCc3ccccc3)CC2)cc1=O` here?
Answer: Its value is 4.919%.

Question: With `Cc1ccc([C@@H]2CN(C(=O)c3ccc[nH]3)C[C@H]2NC(=O)C2CC2)cc1` as the compound, how does the “Percent Effect” value read?
Answer: The value was 0.8109%.

Question: How did the “Percent Effect” value turn out when `CC(=O)CSc1nc2c(cnn2CCO)c(=O)[nH]1` was run?
Answer: Its value is 136.9%.

Question: `Cc1cc(-c2ccc(=O)n(CCNC(=O)C3CC3)n2)c(C)o1` was tested. Which “Percent Effect” value did it give?
Answer: The value was 72.81%.

Question: Which “Percent Effect” value does the source give for `CCCc1nnsc1C(=O)N1CCN(CC(O)C2CC2)CC1.Cl` (configuration not stated) here?
Answer: Its value is -6.099%.

Question: With `O=C(c1ccnnc1)N1C[C@@H](OCc2cccnc2)[C@H]2OCCC[C@H]21` as the compound, how does the “Percent Effect” value read?
Answer: Its value is 85.61%.

Question: How did the “Percent Effect” value turn out when `COc1ccc(C(CNC(=O)c2cnc(C)cn2)N2CCOCC2)cc1` (configuration not stated) was run?
Answer: The value was 15.25%.

Question: With `O=C(c1cncc(N2CCC3(CC2)NCCNC3=O)n1)N1CCCCC1` as the compound, how does the “Percent Effect” value read?
Answer: The value was -23.93%.

Question: `CCS(=O)(=O)N1CCC2(CCCN(Cc3ccc(F)c(F)c3)C2=O)C1` (configuration not stated) was tested. Which “Percent Effect” value did it give?
Answer: Its value is -34.42%.

Question: For `Cc1csc(C(=O)N2CCC3(CC(N(C)c4ccncn4)C3)C2)c1` (configuration not stated), which “Percent Effect” value is on record?
Answer: Its value is 119.5%.

Question: How did the “Percent Effect” value turn out when `COC(=O)[C@@H]1Cc2ncn(C)c2CN1S(=O)(=O)Cc1ccccc1` was run?
Answer: Its value is -8.847%.

Question: With `CC(C)(C)c1noc(OCC(=O)NC2CCCC2)n1` as the compound, how does the “Percent Effect” value read?
Answer: Its value is -14.46%.

Question: Which “Percent Effect” value does the source give for `CN(c1nc(CSc2nnc(Cn3cncn3)o2)cs1)C1CC1` here?
Answer: Its value is -4.174%.

Question: `CCOC(C)c1nc(CN2CCC(C3OCCO3)CC2)cs1` (configuration not stated) was tested. Which “Percent Effect” value did it give?
Answer: The value was -5.348%.

Question: With `O=C(N1CCCC1)N1CCO[C@H]2[C@@H](OCc3cccnc3)CC[C@@H]21.O=C(O)C(F)(F)F` as the compound, how does the “Percent Effect” value read?
Answer: Its value is -4.224%.

Question: With `Cc1csc(C2(NCc3nc(-c4ccco4)oc3C)CCCC2)n1` as the compound, how does the “Percent Effect” value read?
Answer: Its value is 21.68%.

Question: `CS(=O)(=O)N1CCC(C(=O)NC(Cc2ccsc2)c2cccnc2)CC1` (configuration not stated) was tested. Which “Percent Effect” value did it give?
Answer: The value was 127.1%.

Question: `O=C(C1CC1)N1CC[C@H](c2nnc(Cc3c[nH]c4ccccc34)o2)C1` was tested. Which “Percent Effect” value did it give?
Answer: The value was -9.274%.

Question: `Cc1nn(C)cc1-c1cc(-c2cn(C)nc2C)n(CC(=O)NC2CC2)n1` was tested. Which “Percent Effect” value did it give?
Answer: The value was 89.98%.

Question: Which “Percent Effect” value does the source give for `CCc1nnsc1C(=O)NC1CCN(c2ccccn2)CC1` here?
Answer: The value was -15.93%.

Question: For `COCCn1/c(=N\C(=O)CN(C)S(C)(=O)=O)sc2cccc(F)c21`, which “Percent Effect” value is on record?
Answer: Its value is 0%.

Question: Which “Percent Effect” value does the source give for `CC(=O)Nc1nc(CN2CCn3c(nnc3C3CC3)C2)cs1` here?
Answer: Its value is -1.677%.

Question: How did the “Percent Effect” value turn out when `COc1ccc(C(=O)N2CCN(c3cc(CCN)nc(C)n3)CC2)cc1` was run?
Answer: Its value is -1.227%.

Question: Which “Percent Effect” value does the source give for `OCC1CN(Cc2nc(C(F)(F)F)cs2)c2ccccc2O1` (configuration not stated) here?
Answer: The value was 3.254%.

Question: `O=C1C(N2CCOCC2)CCCN1Cc1cccc(C(F)(F)F)c1` (configuration not stated) was tested. Which “Percent Effect” value did it give?
Answer: Its value is 85.07%.

Question: Which “Percent Effect” value does the source give for `CCN(CC(=O)NC(C)(C)C)Cc1cccc2c1OCCO2` here?
Answer: Its value is -0.7065%.

Question: How did the “Percent Effect” value turn out when `Cc1nc(NCc2cccnc2)c2c(n1)c(C)nn2C` was run?
Answer: Its value is -9.557%.

Question: Which “Percent Effect” value does the source give for `CC(C)Oc1cc(N2CC[C@H](CO)[C@@H](O)C2)nc(N)n1` here?
Answer: The value was -19.56%.
